This note sets out measurements from PubChem BioAssay (EPA / NIEHS).

Molecules are shown by their SMILES. Calls of active or inactive are those of the source. The calls were made as follows: active = hit-call score of the fitted dose curve at least 0.9, where 1 is the maximum; inactive = score below 0.9.

Read-out in the assay: Interleukin-8 (IL8), CXCL8 (gene 3576)
The experiment in a line: BSK_SAg_IL8: BioMAP Diversity Plus: SAg Assay for Interleukin-8 (IL8) Biomarker Activity (AID 2283094). Particulars: primary human HUVEC with PBMC; actives raise or lower the signal. On the procedure: BSK_SAg is a cell-based, multiplexed-readout assay that uses umbilical vein endothelium and peripheral blood mononuclear cells, a human vascular primary cell co-culture, with measurements taken at 24 hours after chemical dosing in a 96-well plate.BSK_SAg_IL8 is an assay component measured in the BSK_SAg assay. It measures IL-8 antibody related to regulation of gene expression using ELISA technology.Data from the assay component BSK_SAg_IL8 was analyzed into 1 assay endpoint. This assay endpoint, BSK_SAg_IL8, was analyzed with bidirectional fitting relative to DMSO as the negative control and baseline of activity. Using a type of binding reporter, gain or loss-of-signal activity can be used to understand changes in the signaling as they relate to the gene CXCL8. Furthermore, this assay endpoint can be referred to as a primary readout, because this assay has produced multiple assay endpoints where this one serves a signaling function. To generalize the intended target to other relatable targets, this assay endpoint is annotated to the cytokine intended target family, where the subfamily is interleukins.
The levels of cell surface (or secreted, indicated by the prefix "s") biomarker endpoints were measured by ELISA. Overt cytotoxicity to cells in confluent adherent cultures (all systems other than the BT system) was assessed by measuring total protein levels using sulforhodamine B (SRB) staining in parallel cultures at the time of biomarker measurements, indicated as SRB endpoints. For proliferation assays for adherent cell types, individual cell types are cultured at sub-confluence and relative cell numbers quantified by SRB staining at time points optimized for each system (48 h: 3C and CASM3C systems; 72 h: BT and HDF3CGF systems; 96 h: SAg system). SRB was performed by staining cells with 0.1% SRB after fixation with 10% TCA and reading wells at 560 nm.Viability and proliferation of PBMC (T cells) was quantified by Alamar Blue reduction for the SAg and BT systems. For PBMC viability (referred to as PBMC Cytotoxicity within the assay endpoint names), cells were plated (75,000/well in a 96-well plate) and then chemical samples added for 1 h before addition of activators, SEB and TSST-1 (20 ng/mL final concentration each). Cells were incubated for 90 h. Then, Alamar Blue (20 uL/well) (Invitrogen, Cat DAL1100) was added for 6 h, and the plates were read with a fluorescence microplate reader at 546/580 nm (excitation/emission). For PBMC proliferation, cells were plated and activated as above but incubated for only 16 h prior to addition of Alamar Blue. Plates were read after 6 h.
Consider `Clc1cccc(Cl)c1`, for which the result was inactive.
Still for that read-out and setting: for `CN(C)C(=S)S` the value was “inactive”; for `CCOP(=O)(OCC)OC(=CCl)c1ccc(Cl)cc1Cl`, “inactive”; for `CCCCN(CCCC)C(=S)[S-].CCCCN(CCCC)C(=S)[S-].[Ni+2]`, “inactive”.
Still for that read-out and setting: for `OCCCCO` the value was “inactive”; for `OCCN(CCO)CCO`, “inactive”.
In the case of `N#CCCC(Br)(C#N)CBr` (stereo not given), the AC50 was 20 µM (active).
Turning to `Oc1c(Cl)cc(Cl)cc1Cl`, the result was inactive.
Turning to `CC(C)=CC1C(C(=O)OCc2cccc(Oc3ccccc3)c2)C1(C)C` (stereo not given), the result was inactive.
As to `[Cl][Sn]([c]1ccccc1)([c]1ccccc1)[c]1ccccc1`, the AC50 is 0.253 µM (active).
As for `CC(C)(C)c1ccccc1O`, the outcome was inactive.
With `CCN(CC)C(=O)C(Cl)=C(C)OP(=O)(OC)OC`, the outcome was inactive.
Same read-out and setting: for `O=C(CCl)NCO` the value was “inactive”.
For the molecule `Clc1cccc(Cl)c1Cl`, the result was inactive.
Consider `Cc1cccc(OP(=O)(Oc2cccc(C)c2)Oc2cccc(C)c2)c1`, for which the result was inactive.
As for `CCOP(=S)(OCC)OP(=S)(OCC)OCC`, the AC50 was 36 µM (active).
In the case of `C[C@]12CC[C@@H](O)C[C@@H]1CC[C@@H]1[C@@H]2CC[C@]2(C)C(=O)CC[C@@H]12`, the outcome was inactive.
Same read-out and setting: for `C#CCOC(=O)/C=C(C)/C=C/CC(C)CCCC(C)C` (stereo not given) the value was “inactive”.
For `NC(=O)CCl`, the outcome was inactive.
`Cc1ccccc1OP(=O)(Oc1ccccc1)Oc1ccccc1`: the AC50 is 9.82 µM (active).
Turning to `CCOC(=O)CCN(SN(C)C(=O)Oc1cccc2c1OC(C)(C)C2)C(C)C`, the result was inactive.
Same read-out and setting: then `CCCCCCCCCCCCc1cccc(S(=O)(=O)O)c1`, with “inactive”; and `CCCCOC(=O)COC(=O)c1ccccc1C(=O)OCCCC`, with “inactive”.
Consider `N#Cc1cccnc1`, for which the result was inactive.
For `Cc1cc(Cl)ccc1N`, the outcome was inactive.
Take `COc1ccccc1N`: the result was inactive.
Same read-out and setting: then `Cc1cc(C(C)(C)c2ccc(O)c(C)c2)ccc1O`, with “inactive”; and `Cc1cc(Cl)ccc1OC(C)C(=O)O` (stereo not given), with “inactive”; and `CCOC(=O)C(SP(=S)(OC)OC)c1ccccc1` (stereo not given), with “inactive”.
The same measure, in the same setting: then `O=C(O)COc1cc(Cl)c(Cl)cc1Cl`, with “inactive”; and `Oc1ccc(Cc2ccc(O)cc2)cc1`, with “inactive”.
For the molecule `CCOC(=O)CC(=O)CCl`, the AC50 was 9.73 µM (active).
The same measure, in the same setting: for `Nc1c(Oc2ccccc2)cc(O)c2c1C(=O)c1ccccc1C2=O` the value was 1.56 µM (active).
`O=S(=O)(c1ccc(Cl)cc1)c1cc(Cl)c(Cl)cc1Cl`: the outcome was inactive.
`COCC(=O)N(c1c(C)cccc1C)[C@H](C)C(=O)OC`: the result was inactive.
`O=[N+]([O-])c1cccc2ccccc12`: the outcome was inactive.
`O=C(N[C@H]1CN2CCC1CC2)c1ccc2c(c1)OCCO2`: the result was inactive.
With `Oc1c(Br)cc(Br)cc1Br`, the result was inactive.
Same read-out and setting: then `CCOP(=O)(OCC)SCCSCC`, with “inactive”.
The same measure, in the same setting: then `CC(C=O)Cc1ccc2c(c1)OCO2` (stereo not given), with “inactive”.

As usually defined, the AC50 is the concentration giving half of the maximal activity seen.
